From PubChem BioAssay
KCNQ2 enhance: potentiators of rat KCNQ2 potassium channel | B-score at 10 µM | O88943 | 310,000 tested, 0.54% active | CHO-K1 KCNQ2, FluxOR thallium flux fluorescence; stronger effect = higher value;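 active means fluorescence ratio B-score at least 3 SD of library B-scores, with initial fluorescence B-score within 3 of them, cut at about 5.3 in these data; same plate scores as AID 2156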;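 further: B-score of peak minus minimum over baseline fluorescence ratio after K+ and Tl+ stimulus; positive B-score means potentiation of KCNQ2 with more thallium influx and brighter signal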
KCNQ2 inh: inhibitors of rat KCNQ2 potassium channel. B-score at 10 µM. O88943. CHO-K1 KCNQ2, FluxOR thallium flux, 20 min; stronger effect = lower value. 310,000 tested, 1.1% active;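 active means fluorescence ratio B-score at most minus 3 library SDs, with starting brightness B-score within 2 library SDs, cut at about -5.5 in these data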
Kir21 conf inh: confirmation of mouse Kir2.1 potassium channel inhibitors; shares compounds with KCNQ2 enhance; Kir2.1-expressing cells, FluxOR thallium flux fluorescence; stronger effect = lower value; Tl flux remaining, % of negative control (stronger effect = lower value), % at 10 µM; 2,300 tested, 41% active;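 active means Primary-screen hit whose thallium flux fell at least 3 control SD below untreated wells in both duplicates, with normal baseline fluorescence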
HEK293 ctr: parental HEK293 activity in Kir2.1 inhibitor counter-screen; shares compounds with KCNQ2 enhance; parental HEK293 cells, FluxOR thallium flux fluorescence; 0% = unstimulated blank wells; 2,300 tested, 19% active; FluxOR signal as % of negative control (100 = no effect), % at 10 µM;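 active means dye signal at least 3 control SD above or below untreated wells in both duplicates, raw fluorescence within 3, either direction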;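 further: percent is based on the flux ratio of peak minus minimum fluorescence over baseline F0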
CHO-K1 Tl ctr: counter-screen for KCNQ2 potentiators: effect in parental CHO-K1 cells | FluxOR thallium flux fluorescence; zero = vehicle mean+3SD, 100% = vehicle-minus-blank window | activity increase over 3SD of controls, % at 10 µM | 1,200 tested, 43% active | shares compounds with KCNQ2 enhance;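 active means signal rise of at least 3 SD above the untreated control mean, in both duplicate wells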;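 further: counter screen of KCNQ2 potentiator hits so any rise reflects channel-independent effects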
KCNQ1 sel pot: selectivity of KCNQ2 potentiators: effect on human KCNQ1. activation over 3SD threshold, % at 10 µM. shares compounds with KCNQ2 enhance. CHO KCNQ1 stable, FluxOR thallium flux fluorescence; beyond 3SD, as % of vehicle-control signal. 1,200 tested, 28% active;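 active means fluorescence ratio rise of at least 3 SD of vehicle wells above their mean, in both replicate wells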
Target sequence (P51787 whole entry, looked up): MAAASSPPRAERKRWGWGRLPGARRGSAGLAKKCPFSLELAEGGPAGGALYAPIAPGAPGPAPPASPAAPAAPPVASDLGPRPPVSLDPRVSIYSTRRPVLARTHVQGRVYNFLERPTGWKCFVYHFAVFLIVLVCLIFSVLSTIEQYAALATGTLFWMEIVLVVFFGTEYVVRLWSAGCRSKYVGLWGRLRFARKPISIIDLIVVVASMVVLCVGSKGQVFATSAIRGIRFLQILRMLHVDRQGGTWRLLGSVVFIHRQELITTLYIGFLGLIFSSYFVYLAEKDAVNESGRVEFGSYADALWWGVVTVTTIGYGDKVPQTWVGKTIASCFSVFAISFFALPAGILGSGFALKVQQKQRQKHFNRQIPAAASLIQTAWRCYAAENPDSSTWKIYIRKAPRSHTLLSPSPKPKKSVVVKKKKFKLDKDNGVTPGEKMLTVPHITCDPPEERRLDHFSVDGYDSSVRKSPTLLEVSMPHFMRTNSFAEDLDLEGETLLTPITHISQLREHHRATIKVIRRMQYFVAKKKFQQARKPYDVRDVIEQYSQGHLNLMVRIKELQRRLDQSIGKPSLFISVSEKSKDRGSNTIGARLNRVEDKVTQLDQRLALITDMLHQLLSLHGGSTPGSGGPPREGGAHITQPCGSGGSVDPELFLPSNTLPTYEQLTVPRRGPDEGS
KCNQ2 pot conf: rat KCNQ2 channel potentiator confirmation; shares compounds with KCNQ2 enhance; CHO-KCNQ2 cells, FluxOR thallium flux fluorescence; potentiation, less the hit threshold, % at 10 µM; 1,200 tested, 68% active;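 active means fluorescence ratio rising 3 SD or more over the vehicle control mean in both replicates, plus primary screen hit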;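 further: peak minus minimum thallium fluorescence divided by baseline after K/Tl stimulus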
Kir2-1 sel: selectivity of KCNQ2 potentiators: effect on mouse Kir2.1; shares compounds with KCNQ2 enhance; HEK293 Kir2.1, FluxOR thallium flux fluorescence; activity over 3SD threshold, % at 10 µM; 1,200 tested, 2% active;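 active means fluorescence ratio rise of at least 3 SD above the vehicle-control mean, seen in both replicates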
KCNQ2 W236L pot: rat KCNQ2 W236L mutant potentiation by KCNQ2 potentiators | shares compounds with KCNQ2 enhance | current increase over 3SD of negative controls (%), stronger effect = higher value, % at 25 µM | 940 tested, 10% active | AID 2558 | CHO KCNQ2-W236L, automated patch clamp current;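 active means current increase at least 3 SD of the untreated controls above them in both duplicate recordings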
Each line names hits and unclear results; the compound was inactive in the other large screens (follow-up assays come after a bar, where shown). An excerpt weighted towards active compounds, which were near 1.6% of everything screened.

COc1cccc(CNc2ccc3[nH]c(=O)[nH]c3c2)c1OCc1ccccc1F	none | Kir21 conf inh 65.5% | HEK293 ctr inactive
O=C(NNC(=O)c1ccccc1[N+](=O)[O-])c1csc(N2CCOCC2)n1	none
COc1ccc(S(=O)(=O)N2CCCC2CNC(=O)C(=O)NCc2ccccc2Cl)cc1 (configuration not stated)	none (no result: KCNQ2 enhance)
O=C1CC(N2CCCc3ccccc32)C(=O)N1c1ccccc1Cl (configuration not stated)	none (no result: KCNQ2 enhance)
COC(=O)CSc1ccccc1C(=O)OC	none (no result: KCNQ2 enhance)
CC(=O)N1CCN(C(=O)c2ccc(S(=O)(=O)Nc3cccc(C(F)(F)F)c3)cc2)CC1	none | Kir21 conf inh inactive | HEK293 ctr inactive
C=CCn1c(SCc2cccc3ccccc23)nnc1-c1cccnc1	none (no result: KCNQ2 enhance) | Kir21 conf inh 45% | HEK293 ctr inactive
Cc1ccc(C(=O)CSC2=C(C#N)C(c3ccco3)C3=C(CC(C)(C)CC3=O)N2)cc1 (configuration not stated)	none
CCOC(=O)c1c(CSc2ccccc2)n(C)c2cc(Br)c(O)c(CN(C)C)c12	none (no result: KCNQ2 enhance)
COc1ccc(C(=O)Nc2ccnc(-c3cccnc3)n2)cc1	KCNQ2 enhance 5.3 | Kir21 conf inh inactive | HEK293 ctr inactive | CHO-K1 Tl ctr inactive | KCNQ1 sel pot inactive | KCNQ2 pot conf inactive | Kir2-1 sel inactive
O[C@@H](CNC[C@H](O)c1ccccc1)c1ccccc1	none (no result: KCNQ2 enhance)
CCN1CCN(Cc2ccc(NC(=O)c3cc(NC(=O)C(=O)c4c[nH]c5ccccc45)cc(OC)c3)cc2C(F)(F)F)CC1	none (no result: KCNQ2 enhance)
Nc1nc(SCC(=O)Nc2ccccc2Sc2ccc(Cl)cc2)n[nH]1	KCNQ2 enhance 6.21 | Kir21 conf inh inactive | HEK293 ctr inactive | CHO-K1 Tl ctr 23.1 | KCNQ1 sel pot inactive | KCNQ2 pot conf 9.1 | Kir2-1 sel inactive | KCNQ2 W236L pot inactive
CC(C)CC(=O)Nc1ccc(N2CCOCC2)cc1	none (no result: KCNQ2 enhance)
CC1(c2ccc(C#N)cc2)NC(=O)N(CC(=O)Nc2cc(S(=O)(=O)N3CCOCC3)ccc2Cl)C1=O (configuration not stated)	none
O=C(Nc1cccnc1)c1cc2cc(Br)ccc2o1	none (no result: KCNQ2 enhance)
CSc1ccc(/C=N/NC(=O)c2cccs2)cc1	KCNQ2 enhance 14 | Kir21 conf inh inactive | HEK293 ctr inactive | CHO-K1 Tl ctr 11 | KCNQ1 sel pot inactive | KCNQ2 pot conf inactive | Kir2-1 sel inactive
CCN(C(=O)C1CCCN1S(=O)(=O)c1ccc2c(c1)n(C)c(=O)c(=O)n2C)c1ccccc1 (configuration not stated)	none
COc1ccc(NC(=O)C(C)N2C(=O)c3ccccc3C2=O)cc1S(=O)(=O)N1CCOCC1 (configuration not stated)	none (no result: KCNQ2 enhance)
Cc1ccc(S(=O)(=O)Oc2ccccc2/C=N/N=C(N)N)cc1	none (no result: KCNQ2 enhance) | Kir21 conf inh 46% | HEK293 ctr inactive
COC(=O)[C@H](CC(C)C)NC(=O)NCCC1=CCCCC1	none (no result: KCNQ2 enhance)
O=C(NC(=S)N(Cc1ccccc1)Cc1ccccc1)c1ccccc1F	KCNQ2 enhance 11 | Kir21 conf inh inactive | HEK293 ctr 218% | CHO-K1 Tl ctr 110 | KCNQ1 sel pot inactive | KCNQ2 pot conf 22 | Kir2-1 sel inactive | KCNQ2 W236L pot inactive
CC1CCc2sc(C(=O)NNC(=S)NCC3CCCO3)cc2C1 (configuration not stated)	none
Nc1[nH]n2c(=O)cc(-c3ccccc3)nc2c1N=Nc1ccccc1	KCNQ2 enhance 6.6 | Kir21 conf inh inactive | HEK293 ctr inactive | CHO-K1 Tl ctr inactive | KCNQ1 sel pot inactive | KCNQ2 pot conf 9.8 | Kir2-1 sel inactive | KCNQ2 W236L pot inactive
COc1ccccc1CNC(=O)CSCc1cnn(-c2ccccc2)c1-n1cccc1	none (no result: KCNQ2 enhance) | Kir21 conf inh inactive | HEK293 ctr inactive
CC(C)CCn1c2ccccc2c2cc(CC(N)=O)ccc21	none | Kir21 conf inh inactive | HEK293 ctr inactive
CC(C)(C)c1ccc(SCCc2cccnc2)cc1	none (no result: KCNQ2 enhance)
CCCNC(=O)c1onc(CSc2ccc(F)cc2)c1C(=O)NCCOC	none
Cc1ccc(NC(=O)CNC(=O)C2CCCCC2)nc1	none
Clc1ccc(OCCOCCNCc2ccccc2)cc1Cl	none (no result: KCNQ2 enhance) | Kir21 conf inh 22% | HEK293 ctr inactive
COc1ccc(/C=N/Nc2nc(N3CCCC3)nc(N3CCCC3)n2)cc1	none (no result: KCNQ2 enhance)
CC1(c2ccccc2)CC(C)(C)N2C(=O)/C(=C3\SC(=S)NC3=O)c3cccc1c32 (configuration not stated)	KCNQ2 enhance 32.5 | Kir21 conf inh inactive | HEK293 ctr inactive | CHO-K1 Tl ctr inactive | KCNQ1 sel pot inactive | KCNQ2 pot conf 4.3 | Kir2-1 sel inactive | KCNQ2 W236L pot inactive
CCOC(=O)CSc1[nH]c2cc(OC)ccc2c1[N+](=O)[O-]	none
Cc1cc(Cl)c(S(=O)(=O)NC(C(=O)O)C(C)C)cc1OCC(=O)NC1CCCCC1 (configuration not stated)	none (no result: KCNQ2 enhance)
CCOCCCNC(=O)c1ccc(-n2c(=S)[nH]c3ccccc3c2=O)cc1	none (no result: KCNQ2 enhance)
COc1ccc(CNC(=O)CN(C(=O)c2csnn2)c2ccc(F)cc2)cc1	none (no result: KCNQ2 enhance)
CN(CCOCCOc1ccc2ccccc2c1)Cc1ccccc1	none (no result: KCNQ2 enhance) | Kir21 conf inh 17% | HEK293 ctr inactive
Cc1cc(OCC(=O)NNC(=S)NC(=O)c2ccc(Br)o2)ccc1Cl	KCNQ2 enhance 8.1 | Kir21 conf inh inactive | HEK293 ctr inactive | CHO-K1 Tl ctr 90 | KCNQ1 sel pot inactive | KCNQ2 pot conf inactive | Kir2-1 sel inactive
CC(NC(=O)C1CCC(CNS(=O)(=O)c2ccccc2)CC1)c1ccc2c(c1)OCCO2 (configuration not stated)	none
CC(C)CCN1C(Nc2ccccc2)=NC[C@@H]1Cc1ccccc1	none (no result: KCNQ2 enhance)
Cn1c(SC/C=C/c2ccccc2)nnc1-c1cccs1	none (no result: KCNQ2 enhance)
Clc1ccc(-c2nnc(COc3ncnc4sccc34)o2)cc1	none (no result: KCNQ2 enhance)
COc1cc(/C=C(/NC(=O)c2ccccc2)C(=O)Nc2ccc(O)cc2)c([N+](=O)[O-])cc1OC	none
CC(C)COc1cccc(C(=O)NC(=S)NCc2cccnc2)c1	none
Cc1ccc(-c2ccc(=O)n(CC(=O)N3CCN(c4cc(Cl)ccc4C)CC3)n2)cc1	none (no result: KCNQ2 enhance)
O=C(NNC(=S)NC1CCCCC1)c1ccccc1Br	none
COc1cccc(CNCC(O)(c2ccc(Cl)cc2)c2ccc(Cl)cc2)c1	none (no result: KCNQ2 enhance)
Cc1ccc(C)c(CN2C(=O)NC3(CCCCCC3)C2=O)c1	none
CCCCc1ccc(NC(=S)NCc2ccc(OC)cc2)cc1	none (no result: KCNQ2 enhance)
